{"source": "PubChem BioAssay (NCI)", "key": {"[1]": {"assay": "NCI Yeast Anticancer Drug Screen. Data for the rad52 strain (AID 147);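 note: 0% = growth of vehicle-treated control cultures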", "settings": "S. cerevisiae rad52 mutant growth inhibition, active compounds read high", "procedure,_shortened": "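Measured: yeast growth inhibition. System: strain with a defined DNA damage repair alteration. Reference: vehicle-treated control cultures.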"}, "[2]": {"assay": "NCI Yeast Anticancer Drug Screen. Data for the rad50EPP+ strain (AID 151);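 note: 0% = growth of vehicle-treated control cultures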", "settings": "S. cerevisiae rad50 mutant strain, active compounds read high", "procedure,_shortened": "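One strain with a rad50 alteration (rad50EPP+) was compound-treated, its growth then compared to that of vehicle controls.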"}, "[3]": {"assay": "NCI Yeast Anticancer Drug Screen. Data for the mgt1 strain (AID 153)", "settings": "S. cerevisiae mgt1 mutant growth inhibition, active compounds read high", "procedure,_shortened": "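After exposure of the mgt1 yeast mutant to compound, growth was measured and reported as inhibition compared with vehicle controls.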"}, "[4]": {"assay": "NCI Yeast Anticancer Drug Screen. Data for the rad50 strain (AID 155);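 note: 0% = growth of vehicle-only cultures of the same strain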", "settings": "S. cerevisiae rad50 strain growth inhibition, active compounds read high", "procedure,_shortened": "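DNA repair mutant yeast, compound exposure, growth read-out; inhibition is taken relative to vehicle.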"}, "[5]": {"assay": "NCI Yeast Anticancer Drug Screen. Data for the mec2-1 strain (AID 157)", "settings": "S. cerevisiae mec2-1 strain, active compounds read high", "procedure,_shortened": "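Test agents were screened against the mec2-1 yeast strain, with defined DNA repair or cell cycle alteration. Growth was scored as inhibition against vehicle-only controls.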"}, "[6]": {"assay": "NCI Yeast Anticancer Drug Screen. Data for the rad14 strain (AID 159);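 note: 0% = growth of vehicle-treated control cultures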", "settings": "S. cerevisiae rad14 strain growth inhibition, active compounds read high", "procedure,_shortened": "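DNA repair-defective yeast, compound-exposed; % growth inhibition derived by comparison with vehicle-treated controls.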"}, "[7]": {"assay": "NCI Yeast Anticancer Drug Screen. Data for the sgs1 mgt1 strain (AID 161);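 note: 0% = growth of cultures given vehicle only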", "settings": "S. cerevisiae sgs1 mgt1 strain, active compounds read high", "procedure,_shortened": "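Genetically altered yeast, compound exposure, growth inhibition relative to vehicle.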"}, "[8]": {"assay": "NCI Yeast Anticancer Drug Screen. Data for the CLN2oe strain (AID 163);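 note: 0% = growth of vehicle-only control cultures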", "settings": "S. cerevisiae CLN2oe strain, active compounds read high", "procedure,_shortened": "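Here, growth inhibition in a cell-cycle-altered yeast strain after compound exposure was quantified against vehicle control growth.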"}, "[9]": {"assay": "NCI Yeast Anticancer Drug Screen. Data for the cln2 rad14 strain (AID 165);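 note: 0% = growth equal to vehicle treated cultures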", "settings": "S. cerevisiae cln2 rad14 strain, active compounds read high", "procedure,_shortened": "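Growth of compound-exposed yeast (cln2 rad14 genotype) measured and expressed as inhibition relative to vehicle.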"}, "[10]": {"assay": "NCI Yeast Anticancer Drug Screen. Data for the bub3 strain (AID 167)", "settings": "S. cerevisiae bub3 mutant strain, active compounds read high", "procedure,_shortened": "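In this screen, a yeast mutant lacking normal mitotic checkpoint function is challenged with compound. Relative growth versus vehicle gives the inhibition value.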"}, "[11]": {"assay": "NCI Yeast Anticancer Drug Screen. Data for the wt2 strain (AID 169);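 note: 0% = growth of vehicle-treated yeast cultures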", "settings": "S. cerevisiae wt2 strain growth inhibition, active compounds read high", "procedure,_shortened": "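Genetically defined yeast strains from a DNA-repair/cell-cycle panel were used. Compound-exposed yeast growth was measured, and the inhibition was calculated relative to vehicle treatment.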"}, "[12]": {"assay": "NCI Yeast Anticancer Drug Screen. Data for the mlh1 strain (AID 171);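 note: 0% = growth of vehicle-treated control cultures of the same strain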", "settings": "S. cerevisiae mlh1 strain growth inhibition, active compounds read high", "procedure,_shortened": "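Here the genetically defined yeast mutant is grown with each compound, and the extent to which its growth falls below that of vehicle-exposed cells is reported.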"}, "[13]": {"assay": "NCI Yeast Anticancer Drug Screen. Data for the sgs1 strain (AID 173);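 note: 0% = growth of vehicle-only control cultures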", "settings": "S. cerevisiae sgs1 mutant, active compounds read high", "procedure,_shortened": "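Relative growth inhibition, referenced to vehicle, was determined in a yeast strain with a defined alteration affecting DNA damage repair or cell cycle control after compound exposure.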"}, "[14]": {"assay": "NCI Yeast Anticancer Drug Screen. Data for the mlh1 rad18 strain (AID 175)", "settings": "S. cerevisiae mlh1 rad18 strain growth inhibition, active compounds read high", "procedure,_shortened": "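In this whole-cell yeast screen, a strain with altered DNA damage repair is challenged with compound, and its growth is measured against matched vehicle-treated controls.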"}, "[15]": {"assay": "NCI Yeast Anticancer Drug Screen. Data for the rad18 strain (AID 177)", "settings": "S. cerevisiae rad18 mutant growth inhibition, active compounds read high", "procedure,_shortened": "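Screen uses a yeast strain with a defined lesion in DNA damage repair; compound effect is read as loss of growth compared to untreated vehicle cultures.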"}, "[16]": {"settings": "at 5.0 µM (retest, dose inferred, filed as 0.5)"}, "[17]": {"settings": "at 50.0 µM (retest, dose inferred, filed as 5.0)"}}, "note": "This is part of a sample that, as a whole, favours compounds with a hit. Of some 79,000 tested, about 15% had one in any assay. A number with no mark means an inactive call. Calls of active or inactive are those of the source. Cut-off read from the data, not from the text of the source: active = growth inhibition above about 70%; inactive = the rest.", "data": [{"smiles": "Oc1ccc(C2(c3ccc(O)cc3)CCCC2)cc1", "values": [{"measurement": "growth inhibition", "setting": "[1]; at 1.2 µM", "result": -31, "unit": "%"}, {"measurement": "growth inhibition", "setting": "[1]; at 3.7 µM", "result": -23, "unit": "%"}, {"measurement": "growth inhibition", "setting": "[1]; at 11.0 µM", "result": 15, "unit": "%"}, {"measurement": "growth inhibition", "setting": "[1]; at 33.0 µM", "result": "98% (active)"}, {"measurement": "growth inhibition", "setting": "[1]; at 100.0 µM", "result": "98% (active)"}, {"measurement": "growth inhibition", "setting": "[2]; at 1.2 µM", "result": -40, "unit": "%"}, {"measurement": "growth inhibition", "setting": "[2]; at 3.7 µM", "result": -50, "unit": "%"}, {"measurement": "growth inhibition", "setting": "[2]; at 11.0 µM", "result": -44, "unit": "%"}, {"measurement": "growth inhibition", "setting": "[2]; at 33.0 µM", "result": -50, "unit": "%"}, {"measurement": "growth inhibition", "setting": "[2]; at 100.0 µM", "result": -4, "unit": "%"}, {"measurement": "growth inhibition", "setting": "[3]; at 1.2 µM", "result": -23, "unit": "%"}, {"measurement": "growth inhibition", "setting": "[3]; at 3.7 µM", "result": -6, "unit": "%"}, {"measurement": "growth inhibition", "setting": "[3]; at 11.0 µM", "result": 37, "unit": "%"}, {"measurement": "growth inhibition", "setting": "[3]; at 33.0 µM", "result": "97% (active)"}, {"measurement": "growth inhibition", "setting": "[3]; at 100.0 µM", "result": "98% (active)"}, {"measurement": "growth inhibition", "setting": "[4]; at 1.2 µM", "result": 3, "unit": "%"}, {"measurement": "growth inhibition", "setting": "[4]; at 3.7 µM", "result": 4, "unit": "%"}, {"measurement": "growth inhibition", "setting": "[4]; [16]", "result": 16, "unit": "%"}, {"measurement": "growth inhibition", "setting": "[4]; at 11.0 µM", "result": 34, "unit": "%"}, {"measurement": "growth inhibition", "setting": "[4]; at 33.0 µM", "result": "98% (active)"}, {"measurement": "growth inhibition", "setting": "[4]; [17]", "result": "99% (active)"}, {"measurement": "growth inhibition", "setting": "[4]; at 50.0 µM", "result": "90.5% (active)"}, {"measurement": "growth inhibition", "setting": "[4]; at 100.0 µM", "result": "98% (active)"}, {"measurement": "growth inhibition", "setting": "[5]; at 1.2 µM", "result": -26, "unit": "%"}, {"measurement": "growth inhibition", "setting": "[5]; at 3.7 µM", "result": -16, "unit": "%"}, {"measurement": "growth inhibition", "setting": "[5]; [16]", "result": 8, "unit": "%"}, {"measurement": "growth inhibition", "setting": "[5]; at 11.0 µM", "result": 32, "unit": "%"}, {"measurement": "growth inhibition", "setting": "[5]; at 33.0 µM", "result": "98% (active)"}, {"measurement": "growth inhibition", "setting": "[5]; [17]", "result": "99% (active)"}, {"measurement": "growth inhibition", "setting": "[5]; at 50.0 µM", "result": "93.2% (active)"}, {"measurement": "growth inhibition", "setting": "[5]; at 100.0 µM", "result": "98% (active)"}, {"measurement": "growth inhibition", "setting": "[6]; at 1.2 µM", "result": 1, "unit": "%"}, {"measurement": "growth inhibition", "setting": "[6]; at 3.7 µM", "result": -16, "unit": "%"}, {"measurement": "growth inhibition", "setting": "[6]; at 11.0 µM", "result": 29, "unit": "%"}, {"measurement": "growth inhibition", "setting": "[6]; at 33.0 µM", "result": "98% (active)"}, {"measurement": "growth inhibition", "setting": "[6]; at 100.0 µM", "result": "98% (active)"}, {"measurement": "growth inhibition", "setting": "[7]; [16]", "result": 9, "unit": "%"}, {"measurement": "growth inhibition", "setting": "[7]; [17]", "result": 53, "unit": "%"}, {"measurement": "growth inhibition", "setting": "[7]; at 50.0 µM", "result": "92.1% (active)"}, {"measurement": "growth inhibition", "setting": "[8]; at 1.2 µM", "result": -12, "unit": "%"}, {"measurement": "growth inhibition", "setting": "[8]; at 3.7 µM", "result": 16, "unit": "%"}, {"measurement": "growth inhibition", "setting": "[8]; at 11.0 µM", "result": 48, "unit": "%"}, {"measurement": "growth inhibition", "setting": "[8]; at 33.0 µM", "result": "99% (active)"}, {"measurement": "growth inhibition", "setting": "[8]; at 100.0 µM", "result": "98% (active)"}, {"measurement": "growth inhibition", "setting": "[9]; [16]", "result": 44, "unit": "%"}, {"measurement": "growth inhibition", "setting": "[9]; [17]", "result": "99% (active)"}, {"measurement": "growth inhibition", "setting": "[9]; at 50.0 µM", "result": "89.5% (active)"}, {"measurement": "growth inhibition", "setting": "[10]; at 1.2 µM", "result": -24, "unit": "%"}, {"measurement": "growth inhibition", "setting": "[10]; at 3.7 µM", "result": -22, "unit": "%"}, {"measurement": "growth inhibition", "setting": "[10]; [16]", "result": 16, "unit": "%"}, {"measurement": "growth inhibition", "setting": "[10]; at 11.0 µM", "result": 27, "unit": "%"}, {"measurement": "growth inhibition", "setting": "[10]; at 33.0 µM", "result": "98% (active)"}, {"measurement": "growth inhibition", "setting": "[10]; [17]", "result": "98% (active)"}, {"measurement": "growth inhibition", "setting": "[10]; at 50.0 µM", "result": "92.1% (active)"}, {"measurement": "growth inhibition", "setting": "[10]; at 100.0 µM", "result": "98% (active)"}, {"measurement": "growth inhibition", "setting": "[11]; at 1.2 µM", "result": -54, "unit": "%"}, {"measurement": "growth inhibition", "setting": "[11]; at 3.7 µM", "result": -30, "unit": "%"}, {"measurement": "growth inhibition", "setting": "[11]; at 11.0 µM", "result": -18, "unit": "%"}, {"measurement": "growth inhibition", "setting": "[11]; at 33.0 µM", "result": "98% (active)"}, {"measurement": "growth inhibition", "setting": "[11]; at 100.0 µM", "result": "98% (active)"}, {"measurement": "growth inhibition", "setting": "[12]; at 1.2 µM", "result": -33, "unit": "%"}, {"measurement": "growth inhibition", "setting": "[12]; at 3.7 µM", "result": -26, "unit": "%"}, {"measurement": "growth inhibition", "setting": "[12]; at 11.0 µM", "result": 46, "unit": "%"}, {"measurement": "growth inhibition", "setting": "[12]; at 33.0 µM", "result": "98% (active)"}, {"measurement": "growth inhibition", "setting": "[12]; at 100.0 µM", "result": "98% (active)"}, {"measurement": "growth inhibition", "setting": "[13]; at 1.2 µM", "result": -20, "unit": "%"}, {"measurement": "growth inhibition", "setting": "[13]; at 3.7 µM", "result": -17, "unit": "%"}, {"measurement": "growth inhibition", "setting": "[13]; at 11.0 µM", "result": 11, "unit": "%"}, {"measurement": "growth inhibition", "setting": "[13]; at 33.0 µM", "result": "98% (active)"}, {"measurement": "growth inhibition", "setting": "[13]; at 100.0 µM", "result": "98% (active)"}, {"measurement": "growth inhibition", "setting": "[14]; [16]", "result": 35, "unit": "%"}, {"measurement": "growth inhibition", "setting": "[14]; [17]", "result": "99% (active)"}, {"measurement": "growth inhibition", "setting": "[14]; at 50.0 µM", "result": "90% (active)"}, {"measurement": "growth inhibition", "setting": "[15]; at 1.2 µM", "result": -11, "unit": "%"}, {"measurement": "growth inhibition", "setting": "[15]; at 3.7 µM", "result": 7, "unit": "%"}, {"measurement": "growth inhibition", "setting": "[15]; at 11.0 µM", "result": 60, "unit": "%"}, {"measurement": "growth inhibition", "setting": "[15]; at 33.0 µM", "result": "98% (active)"}, {"measurement": "growth inhibition", "setting": "[15]; at 100.0 µM", "result": "98% (active)"}]}]}
